Screens (PubChem)
Most compounds without a hit are left out; they make up all but 21% or so of the library.
ELG1 DNA repair = inhibitors of ELG1-dependent DNA repair in HEK293T cells. HEK293T ELG1-luciferase reporter, luminescence, 16 h; DNA damage induced by 5-fluorouridine. Potency, µM (doses to about 46.1 µM), inactives show top-dose activity change, negative = inhibition, hits mostly inhibitors. 330,000 compounds, 2.3% hits. AID 504467; further: potency means the concentration at half of the fitted maximal effect; nearly all actives have a fitted effect of over 55% in size
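Cells (2,000 per well) received 5-fluorouridine plus test compound or DMSO and were incubated 16 hr at 37 °C, 5% CO2. Luciferase activity was read by luminescence 30 min after ONE-Glo addition; signal suppression marked inhibition of damage-induced ELG1 function.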
Gal4-VP16 FLuc = counter-screen for ROR gamma inhibitors: Gal4-VP16 reporter. Drosophila S2 Gal4-VP16 UAS-luciferase, luminescence, 20 h. Potency, µM (highest dose often 53.6 µM), inactives show at the top dose activity, negative = inhibition, actives largely listed as inhibitors. 310,000 compounds, 3.5% hits;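 further: Gal4-VP16 expression switched on by copper sulfate through the metallothionein promoter; potency means the concentration at half of the fitted maximal effect; nearly all actives have a fitted effect of over 50% in size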
IL-1B inflam inh = blocks inflammasome-driven IL-1 beta release; THP-1 LPS/ATP IL-1B secretion, AlphaLISA, 16 h; stronger effect = lower value; activity change, % at 57.5 µM; 360,000 compounds, 4.7% hits; in the data active means activity change below about -50%; inconclusive means mostly about -30% to -49%
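Secreted IL-1B measured by AlphaLISA bead assay after 16 h compound exposure of THP-1 cells; compounds (final up to 57.5 uM) added 1 h before LPS (250 ng/mL) and ATP (1.25 mM) stimulation; lower signal means less secretion.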
TDP1 cell noCPT = qHTS for Inhibitors of human tyrosyl-DNA phosphodiesterase 1 (TDP1): qHTS in cells in absence of CPT. DT40 Tdp1-/- hTDP1 cells, no CPT, ATP luminescence, 48 h. Potency, µM (series often up to 46.2 µM), for inactives: top-dose activity change, negative = growth inhibition, most hits filed as inhibitors. 420,000 compounds, 15% hits. AID 686978, 2013; further: potency means the concentration at half of the fitted maximal effect; nearly all actives have a fitted effect of over 55% in size
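Chicken DT40 Tdp1-/- cells stably complemented with human TDP1 were seeded at 400 cells/well with DMSO in place of 20 nM camptothecin. After compound pinning, cells grew at least 48 hr at 37 °C; viability read by CellTiter-Glo luminescence.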
TDP1 cell CPT = DT40-hTDP1 cell growth loss with CPT; Potency, µM (highest dose often 46.2 µM), for inactives: top-dose activity change, negative = growth inhibition, usual class: inhibitors; chicken DT40 Tdp1-/-;hTDP1 cells + 20 nM CPT, ATP luminescence, 48 h; 420,000 compounds, 12% hits; further: potency means the concentration at half of the fitted maximal effect; nearly all actives have a fitted effect of over 55% in size
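Chicken DT40 Tdp1-/- cells stably complemented with human TDP1 were seeded at 400 cells/well in medium containing 20 nM camptothecin, exposed to pin-transferred compounds, and grown at 37 °C for at least 48 hr. Viability was read as ATP luminescence.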
RORg inh = blocks mouse ROR gamma transcriptional activity | P51450 | Drosophila S2 Gal4-RORgamma UAS-luciferase reporter, 20 h | Potency, µM (highest dose often 53.6 µM), without a hit: at the highest dose activity change, negative = inhibition, hits mostly inhibitors | 310,000 compounds, 5.4% hits | AID 2551; further: potency means the concentration at half of the fitted maximal effect; nearly all actives have a fitted effect of over 60% in size
Target sequence (P51450 whole entry, looked up, the tested form may be a part): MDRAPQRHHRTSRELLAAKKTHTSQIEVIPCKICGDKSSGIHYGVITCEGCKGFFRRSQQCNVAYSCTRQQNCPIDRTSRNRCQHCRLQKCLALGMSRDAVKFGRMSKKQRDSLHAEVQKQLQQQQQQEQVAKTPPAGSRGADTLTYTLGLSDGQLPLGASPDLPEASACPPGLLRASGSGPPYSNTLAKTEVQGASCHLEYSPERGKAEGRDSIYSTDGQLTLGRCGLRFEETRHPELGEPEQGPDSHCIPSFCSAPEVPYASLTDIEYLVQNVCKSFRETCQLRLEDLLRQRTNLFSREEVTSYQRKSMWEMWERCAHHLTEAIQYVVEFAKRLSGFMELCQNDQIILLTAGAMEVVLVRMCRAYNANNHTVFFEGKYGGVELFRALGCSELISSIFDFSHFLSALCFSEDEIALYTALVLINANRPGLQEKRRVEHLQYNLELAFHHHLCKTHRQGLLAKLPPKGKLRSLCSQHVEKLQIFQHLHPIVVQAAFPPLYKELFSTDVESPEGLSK
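Read-out: Photinus luciferase luminescence; inhibitors lower reporter signal. Insect Schneider cells with Gal4-ROR gamma fusion under metallothionein promoter, UAS reporter; 700 uM final copper sulfate induction, 20 hr, ambient temperature.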
Active calls of the source: *; ? = inconclusive; . = not tested or not shown; [ ] = another dose, or the depositor's remark. Unless noted, the call rests on the fitted dose curve; in most records, active means well fitted curve in the direction sought with a large enough effect; inconclusive means small, poorly fitted or top-dose-only effect, or another doubt; inactive means no such curve, though single readings can be large; an effect the other way counts as inactive or inconclusive. On the % scale 0 is the no-effect control and ±100 the full control effect.

SMILES	ELG1 DNA repair	Gal4-VP16 FLuc	IL-1B inflam inh	TDP1 cell noCPT	TDP1 cell CPT	RORg inh
CCCn1c(SCC(=O)Nc2cc(S(=O)(=O)N3CCOCC3)ccc2OC)n[nH]c1=O	11.9%	-1.1%	-20.3	-21.9%	-18.5%	14.7%[10 µM]
COc1cc(OC)cc(C(=O)Nc2ccc(C(=O)c3ccncc3)cc2)c1	-11.1%	-5.9%	-24.3	?	?	-19.2%
COCCn1c(=O)c(-c2ccc(Cl)cc2)nc2cnc(N(C)C)nc21	.	6.9%	.	-6.8%	-18.7%	-1.6%
C/C(=N\NC(=S)NC(C)C)c1ccccc1	1.6%	3.55µM*	-6.5	?	?	0.562µM*
Cc1cscc1-c1cc2nc(NCCCN(C)C)n(C)c(=O)c2s1	.	.	?	?	16.4µM*	.
COc1ccc(Nc2ccc3c(c2)=NC2(CCCCC2)[N+]=3[O-])cc1	?	11.2µM*	-97.0*	2.59µM*	2.59µM*	11.2µM*
CC(=O)OC1C(OC(C)=O)C2C(C)CC3OC(=O)C(C)C3CC2(C)C1OC(C)=O (configuration not stated)	.	.	12.5	-19.1%	1.5%	.
O=C(OCCN1C(=O)c2cccc3c(N4CCOCC4)ccc(c23)C1=O)c1ccc(Cl)cc1	?	-0.6%	-4.3	1.64µM*	2.06µM*	7.6%
CCCCCCc1cc2cc(C(=O)OCC)c(=O)oc2cc1O	-36.4%	0.3%	1.0	-19.7%	-20.9%	-7.3%
CCO[C@H]1OC(C(=O)N2CCN(Cc3ccccc3)CC2)=C[C@@H](C)[C@@H]1CCCO	?	7.3%	9.5	?	?	13.5%
CC(C)N(CCNC(=O)c1ccc(CS(=O)(=O)c2c(Cl)cccc2Cl)o1)Cc1ccccc1	11.6%	1.9%	-8.2	?	20.6µM*	-9.2%
O=C(c1ccc(N2CCCCC2)c([N+](=O)[O-])c1)N(Cc1ccccc1)c1ccccn1	-23.8%	-18.8%	?	18.4µM*	16.4µM*	?
O=C(Nc1ccc(S(=O)(=O)N2CCOCC2)cc1)c1cc(-c2cc(Cl)ccc2O)n[nH]1	23.1µM*	-21.5%	?	5.8µM*	6.51µM*	-17.1%
CCN1C(=O)[C@H]2[C@H]3[C@H](O)[C@H](O)C/C(=N/OCC(C)C)[C@H]3CC[C@@H]2C1=O	.	2.5%[10 µM]	.	.	.	-20.1%[10 µM]
CSc1nc(N)nc2c1ncn2CC(=O)NCc1ccc2c(c1)OCO2	?	.	29.8	8.2µM*	16.4µM*	.
Cc1cc(SCC(=O)c2cccs2)n2nc(C)c(-c3ccc(Cl)cc3)c2n1	?	?	-7.4	?	16.4µM*	1µM*
CC(NC(=O)c1cc(COc2ccc3ncccc3c2)on1)c1ccc(F)cc1 (configuration not stated)	?	7.08µM*	-16.4	3.66µM*	6.51µM*	?
CCOC(=O)CCc1c(C)c2ccc(OCc3ccc([N+](=O)[O-])cc3)cc2oc1=O	1.1%	1.9%	10.4	-12.7%	-1.6%	14.9%
N#Cc1c(N2CCN(c3ccc([N+](=O)[O-])cc3)CC2)[n+](=O)c2ccc(Cl)cc2n1[O-]	.	.	-1.8	1.16µM*	0.461µM*	.
C=CCNC(=S)N/N=C/c1ccc(OCc2ccccc2Cl)cc1	?	1.58µM*	14.0	-27.3%	?	0.794µM*
CCc1nc2ccccc2c(C(=O)OCC(=O)NC2CC2)c1C	0.0%	.	-22.7	?	?	.
CC1=C(C(=O)OCc2ccccc2)C(c2ccc(C3CCCCC3)cc2)NC(=O)N1CCCCCC(=O)O (configuration not stated)	.	-6.8%	.	.	.	16.6%
O=C(N/N=C/c1cc([N+](=O)[O-])ccc1O)C1CC1	18.3µM*	7.94µM*	72.3	18.4µM*	?	1.78µM*
Cc1ncc([N+](=O)[O-])n1CC(=O)Nc1ccc2c(c1)OCO2	-0.7%	9.3%	1.8	12.5%	4.6%	2.6%
Cc1nc(C(C)N(C)Cc2nc(-c3ccc4c(c3)OCO4)no2)c(C)s1 (configuration not stated)	9.8%	?	-17.9	?	23.1µM*	17.8µM*
O=C(CN1CCN(c2ccccc2O)CC1)Nc1ccc(S(=O)(=O)N2CCCCCC2)cc1	?	.	-15.0	?	?	.
